Assay [1] has as its system MELK.
Assay [2] deals with T1, MINK.
T1 construct: gene MINK1

The test system of assay [3] is MKNK2.
The subject of assay [4] is T2, MST1.
T2 construct: gene STK4

The test system of assay [5] is NEK2.
Assay [6] deals with PAK3.
Assay [7] has as its system NLK.
The subject of assay [8] is T3, PCTK1.
T3 construct: gene CDK16

Assay [9] relates to T4, PCTK2.
T4 construct: gene CDK17

In assay [10] the test system is T5, PCTK3.
T5 construct: gene CDK18

In assay [11] the test system is PDGFRA.
Assay [12] deals with PDPK1.
Assay [13] relates to PHKG2.
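Note: kd values determined as follow-up on hits from a single-replicate KINOMEscan panel screen.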

Usually Kd stands for a measure of binding affinity in units of concentration. The low end stands for a tighter complex, the high end for a looser complex. On to `O=c1cc(N2CCOCC2)nc2n(Cc3cccc(Cl)c3Cl)c3ccccc3n12` [GSK2299009], for which the equilibrium dissociation constant (Kd) in assay [1] was more than 10000 nM.

Take `NS(=O)(=O)c1cccc(N/C=C2\C(=O)Nc3ccc(S(=O)(=O)Cc4c(Cl)cccc4Cl)cc32)c1` [GSK398099]: binding in [2] was characterised by a dissociation constant (Kd) of 790 nM.

Turning to `CNC(=O)c1ccc(C)c(-n2c(C)cc(OCc3ccc(F)cc3F)c(Br)c2=O)c1`, the dissociation constant (Kd) in [3] is more than 10000 nM. With `CC(C)c1cc(-c2ccc3c(N)n[nH]c3c2)nc(N)n1` [GSK2250882], the dissociation constant (Kd) in assay [3] came to 160 nM. Take `COc1cccc(C2=C(Nc3cc(Cl)c(O)c(Cl)c3)C(=O)NC2=O)c1` [SB-390767]: the Kd was 1800 nM in assay [4], more than 10000 nM in assay [5] and more than 10000 nM in [6]. In the case of `Nc1nccc(-c2c(-c3ccc(F)cc3)ncn2C2CCN(Cc3ccccc3)CC2)n1` [SB-219980], the Kd in assay [7] was determined as 140 nM. Regarding `O=C(Nc1n[nH]c2nc(-c3ccco3)c(Br)cc12)C1CCN(Cc2ccccc2)C1.O=C(O)[C@H](O)[C@@H](O)C(=O)O` (centres unmarked) [SB-742034], the dissociation constant Kd in assay [8] came out at 150 nM; in [9], 240 nM. In assay [8], `COc1ccc(Nc2nccc(N3CCC(NC(=O)C(C)c4ccc(Cl)cc4)CC3)n2)cc1` (centres unmarked) [GSK1379812] had a Kd of more than 10000 nM.

In assay [10], `CC(=O)c1c(C)c2cnc(Nc3ccn(C)n3)nc2n(C2CCCC2)c1=O` had a dissociation constant (Kd) of more than 10000 nM. With `Cn1cnc2c(N)ncnc21` [SKF-97623], the Kd in assay [11] was more than 10000 nM. `Cc1cnc(N)c(/C=C/c2cncc(C(=O)NCCc3ccc(Cl)cc3Cl)c2)c1.Cl` [GSK190937]: the equilibrium dissociation constant (Kd) in [11] is 39 nM. `CC[C@@H]1CO[C@H](C(=O)Nc2ccccc2)CN1c1cc(-c2ccc3c(N)n[nH]c3c2)nc(NC)n1` [GSK2376236] yielded a dissociation constant Kd in assay [12] of 1.7 nM. `CNc1nc(-c2ccc3c(N)n[nH]c3c2)cc(N2C[C@@H](C(=O)Nc3ccccc3)CC[C@H]2C)n1` [GSK2298859] came in with a dissociation constant (Kd) in assay [12] of 1.7 nM.

In the case of `Cc1nccc(-c2c(-c3ccc(F)cc3)ncn2CCCN2CCOCC2)n1.Cl` [SB-282975], the equilibrium dissociation constant (Kd) in [13] was more than 10000 nM.

The record behind these values is publication PMC5540273 (PLoS ONE, 2017).
